Hits are enriched below; roughly 7.9% of the tested compounds scored in any of these assays.
KB-3-1 tox: qHTS assay for MDR1-selective chemotherapeutics: Primary screen using the parental adenocarcinoma cell KB-3-1 | Potency, µM (series often up to 46.1 µM), usual class: cytotoxic | actives 1.4% (n = 400,000) | KB-3-1 viability, CellTiter-Glo ATP luminescence, 72 h; note: % is set by controls: 0 for no effect and ±100 for the full control effect; nearly all actives have a fitted effect of over 60% in size
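Here the drug-naive KB-3-1 line serves as comparator for MDR sub-line selectivity; cells received compound titrations, 72 h at 37 °C, then CellTiter-Glo readout.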
HT1080NT lethal: qHTS for induction of synthetic lethality in tumor cells producing 2HG: qHTS for the HT-1080-NT fibrosarcoma cell line | actives 1.6% (n = 360,000) | AID 686970, 2013 | Potency, µM (titrated, usually from 46.1 µM), for the others: at the highest dose activity, negative = less viability, most hits filed as cytotoxic | HT-1080-NT fibrosarcoma viability, CellTiter-Glo ATP luminescence, 48 h;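 note: NT is the 2HG producing partner of a matched IDH1 knockdown line; 0% = DMSO-treated cells and -100% = media-only wells without cells; nearly all actives have a fitted effect of over 55% in size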
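750 cells/well, RPMI + 5% FBS; 2 h settle, compound pin-transfer, 48 h at 37 degrees C. CellTiter-Glo 10 min RT, luminescence. Normalized to DMSO and media-only wells.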
KB-V1 cytotox: qHTS assay for MDR1-selective chemotherapeutics: Primary screen using the drug-selected MDR subline cells KB-V1; KB-V1 MDR cells viability, CellTiter-Glo, 72 h; Potency, µM (titrated, usually from 46.1 µM), actives largely listed as cytotoxic; AID 1347076, 2019; actives 3.4% (n = 400,000); note: % is set by controls: 0 for no effect and ±100 for the full control effect; nearly all actives have a fitted effect of over 60% in size
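KB-V1 cells (P-gp-expressing MDR subline of KB-3-1) in phenol-red-free DMEM with 10% FBS were exposed to library compounds over a concentration series for 72 h at 37 degrees C. Viability read by CellTiter-Glo luminescence; concentration-effect curves fitted after normalization.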
MCF10A rereplic: A quantitative high throughput screen for small molecules that induce DNA re-replication in MCF 10a normal breast cells. MCF 10A DNA re-replication, Hoechst nuclear intensity, 48 h. Potency, µM (top dose mostly 46.1 µM), inactives show at the highest dose activity, positive = re-replication, hits mostly activators. actives 2.9% (n = 350,000); note: % of control where 0% means no effect; nearly all actives have a fitted effect of over 50% in size
HT1080 IDH1KD tx: qHTS for induction of synthetic lethality in tumor cells producing 2HG: qHTS for the HT-1080-IDH1KD cell line. HT-1080 IDH1 knockdown viability, ATP luminescence, 48 h. Potency, µM (doses to about 46.1 µM), without a hit: top-dose activity, negative = toxicity, usual class: cytotoxic. actives 2% (n = 360,000);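 note: 0% = DMSO wells and -100% = cell-free medium wells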
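Assay cells: HT-1080 with IDH1 knockdown, 750 per well, RPMI/5% FBS. Exposure: 48 h at 37 °C following 2 h pre-incubation. Read: CellTiter-Glo luminescence; fitted concentration-response, curve class assigned.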
SW480 rereplic: A quantitative high throughput screen for small molecules that induce DNA re-replication in SW480 colon adenocarcinoma cells; SW480 DNA re-replication, Hoechst DNA content imaging, 48 h; Potency, µM (series often up to 46.1 µM), without a hit: at the top dose re-replication activation, actives largely listed as activators; actives 1.8% (n = 340,000); AID 624297, 2012; note: % of control where 0% means no effect; nearly all actives have a fitted effect of over 55% in size
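250 cells/well; 23 nL cpd via pin tool; 48 hr, 37 C, 5% CO2; Hoechst 40 min; imager read of total nuclear intensity, ex 405/em 500-530 nm.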
The depositor's hits bear a star; i = inactive; ? = inconclusive; · = no result given; [ ] = remark or other dose. Calls come from the whole dose curve; as a rule, active = well fitted curve in the direction sought with a large enough effect; inconclusive = small, poorly fitted or top-dose-only effect, or another doubt; inactive = no such curve, though single readings can be large; an effect the other way counts as inactive or inconclusive. Potency is the fitted concentration of half-maximal effect.

SMILES	KB-3-1 tox	HT1080NT lethal	KB-V1 cytotox	MCF10A rereplic	HT1080 IDH1KD tx	SW480 rereplic
O=C1NC2(CCCCC2)C(=O)N1c1ccccc1	i	11%	i	-6%	4%	-2%
O=C(Nc1ccc2oc(-c3ccccc3)nc2c1)c1ccncc1	?	-11%	8.2µM*	7%	-19%	-1%
O=C(CSc1nnc(-c2cccs2)o1)c1cccs1	i	0%	i	3.7µM*	4%	?
CCOc1ccc(OCC)c(NC(=O)CC(C)n2nc(C)cc2C)c1 (centres undefined)	i	·	i	·	·	·
Nc1nc(=S)[nH]c(N)c1N	i	·	i	·	·	·
O=C(Nc1ccccc1Cl)O/N=C/c1ccc(F)cc1	i	10%	i	-5%	1%	-10%
CCc1ccc(CNC(=O)Cc2c(C(=O)O)c(C)cn2C)cc1	i	·	i	·	·	·
COc1ccccc1/C=C/C=N/Nc1cccc(C(=O)O)c1	i	1%	i	21µM*	0%	7%
CCN1CCOC(CC(=O)Nc2cccc([N+](=O)[O-])c2)C1=O (centres undefined)	i	11%	i	21µM*	2%	109%
COc1cc(Nc2ccccc2Cl)c([N+](=O)[O-])nc1[N+](=O)[O-]	i	?	i	?	?	4.6µM*
COc1ccc(/C=C/c2ccncc2)cc1OC	i	14%	i	4%	6%	-11%
COc1ccc(Cl)cc1Nc1nc(NCCO)nc(N2CCCC2)n1	i	?	i	18%	?	-4%
Cc1ccccc1-n1nnnc1SC(C)C(=O)NC1CCCc2ccccc21 (centres undefined)	i	0%	3.7µM*	-3%	1%	?
FC(F)(F)c1cccc(N2CCN(c3nnnn3-c3ccccc3)CC2)c1	i	2%	?	13%	-4%	11%
Cc1oc(C(C)(C)C)cc1C(=O)N1CCN(C(c2ccccc2)c2ccccc2)CC1	i	?	i	12µM*	?	?
Cc1ccc(CNC(=O)CSc2nnc3n2CCCCC3)cc1	i	-3%	?	0%	8%	2%
COc1ccc(C2=NN(S(=O)(=O)c3ccccc3)C(c3ccccc3)C2)cc1 (centres undefined)	i	1%	?	-3%	0%	?
Cc1ccc(S(=O)(=O)N2C(=O)CCC2C(=O)O/N=C(\N)c2ccc([N+](=O)[O-])cc2)cc1 (centres undefined)	i	-2%	i	-3%	10%	5%
Cc1cccc(C2(c3cccc(C)c3)CC2C(=O)Nc2ccc([N+](=O)[O-])cc2O)c1 (centres undefined)	21µM*	?	4.6µM*	?	?	?
N#C/C(C(=O)NCc1ccco1)=C1/SC=C(c2ccccc2)N1c1ccccc1	i	-14%	i	?	-22%	29µM*
CC(C)OCCCn1c(=O)c2ccccc2n2c(-c3ccc(F)c(F)c3)nnc12	i	·	i	·	·	·
C/C(=N\Nc1ccc(C(=O)O)cc1)c1ccc2c(c1)Nc1ccccc1S2	i	-19%	i	16µM*	?	8.2µM*
CCn1c(C)cc2c(c1=O)C(c1ccccc1)C(C(=O)OC)=C(N)O2 (centres undefined)	i	9%[9.24 µM]	i	16µM*	?	1%
O=[N+]([O-])C1C(c2ccccc2)C12c1ccccc1-c1ccccc12 (centres undefined)	?	5.8µM*	5.2µM*	·	6.5µM*	·
COc1cc2c(=O)n(CCc3ccccc3)c(=O)n(CC(=O)Nc3ccccc3)c2cc1OC	i	·	i	·	·	·
SMILES	KB-3-1 tox	HT1080NT lethal	KB-V1 cytotox	MCF10A rereplic	HT1080 IDH1KD tx	SW480 rereplic
COc1cc(OC)nc(Nc2nc(C(N)Cc3ccc(F)cc3)cs2)n1 (centres undefined)	i	?	?	·	?	·
Cc1cc2cc(C=C(C#N)C#N)c(Cl)nc2cc1C	i	-21%	i	18µM*	?	?
Cc1ccc(CCNC(=O)c2c[nH]c3ccc(S(=O)(=O)Nc4cccc(C(F)(F)F)c4)cc3c2=O)cc1	13µM*	·	i	·	·	·
Cc1cccc(NC(=O)CSc2nc(=O)n(Cc3ccncc3)c3c2CCC3)c1C	i	·	i	·	·	·
CCNC(=O)NS(=O)(=O)c1cnccc1Nc1cccc(Cl)c1	i	17%	i	-6%	16%	29µM*
O=C(Nc1nc(-c2ccccc2)c(C(=O)c2ccccc2)s1)c1ccc(S(=O)(=O)N2CCCC2)cc1	16µM*	-4%	3.7µM*	?	-13%	-106%
CCCn1nnc(NC(=O)Cc2ccc(Cl)cc2)n1	?	6%	i	8.2µM*	2%	-2%
CS(=O)(=O)N(CC(=O)N/N=C/c1cc2c(cc1Br)OCO2)c1ccccc1Br	?	-2%	18µM*	1%	-12%	-6%
CCN1CCN(C(=O)Cn2nc(C)c3sc4ccccc4c3c2=O)CC1	i	0%	i	0%	5%	-1%
Cc1ccc(-c2noc(CCC(=O)N(C)c3ccccc3C)n2)cc1	?	-4%	13µM*	3%	-3%	4%
CC(=O)Nc1cccc(-c2ccnc3c2CC(C)(C(=O)NCCN(C)C)O3)c1 (centres undefined)	i	27%	i	·	5%	·
CC[N+]1(CC(=O)c2ccc(Br)cc2)CCCCC1	i	·	i	·	·	·
CC1CCN(S(=O)(=O)c2ccc3ncn(CC(=O)Nc4ccccc4C(F)(F)F)c(=O)c3c2)CC1	i	·	i	·	·	·
N#CC1=C(N)C2=CCCC[C@H]2[C@H](c2ccc(Br)cc2)C1(C#N)C#N	i	-4%	i	16µM*	-5%	?
Cc1ccc(NC(=O)c2cc([N+](=O)[O-])ccc2NCc2cccnc2)cc1Cl	i	?	i	6%	?	11%
